Records with an inconclusive call do not appear. Unmarked numbers belong to inactive results. Active and inactive are the calls of the source. Calls come from the whole dose curve.
The compounds below were run against Peroxisome proliferator-activated receptor delta (Homo sapiens) (UniProt Q03181) (assay: qHTS assay for small molecule agonists of peroxisome proliferator-activated receptor delta signaling (AID 588534;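 note: 0% = DMSO basal wells and 100% = positive control agonist at 10 µM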)). Conditions: HEK293T PPARdelta-UAS-bla, beta-lactamase ratio, 18 h; series mostly up to 76.7 µM; activation: at the top concentration.
Peroxisome proliferator-activated receptor delta (Homo sapiens), sequence (Q03181 whole entry, looked up): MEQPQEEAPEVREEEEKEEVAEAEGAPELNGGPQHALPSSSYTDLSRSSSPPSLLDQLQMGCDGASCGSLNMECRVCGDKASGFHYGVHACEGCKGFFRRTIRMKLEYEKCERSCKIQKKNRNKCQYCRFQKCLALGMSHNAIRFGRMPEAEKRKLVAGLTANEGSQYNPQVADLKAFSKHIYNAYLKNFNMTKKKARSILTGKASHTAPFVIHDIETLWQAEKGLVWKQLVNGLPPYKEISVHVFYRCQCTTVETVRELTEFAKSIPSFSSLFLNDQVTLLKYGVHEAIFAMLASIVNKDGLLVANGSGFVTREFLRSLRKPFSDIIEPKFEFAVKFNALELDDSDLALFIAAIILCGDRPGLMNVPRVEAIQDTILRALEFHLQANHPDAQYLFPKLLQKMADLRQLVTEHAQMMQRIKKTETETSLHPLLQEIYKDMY
Excerpt: NIH Chemical Genomics Center [NCGC] U.S. Environmental Protection Agency [EPA] National Institutes of Environmental Health Sciences [NIEHS] National Toxicology Program [NTP] NCGC Assay Overview The Peroxisome proliferator-activated receptors (PPARs) are lipid-activated transcription factors of the nuclear receptor superfamily with three distinct subtypes namely PPAR alpha, PPAR delta (also called PPAR beta) and PPAR gamma. All these subtypes heterodimerizes with Retinoid X receptor (RXR) and have different physiological functions. […] This role of PPAR delta implicates the potential use of its ligands in the treatment of metabolic disorders.
Compounds were screened in a titration series in 1536-well format. […] Concentration-response titration points for each compound were fitted to the Hill equation yielding concentrations of half-maximal stimulation (EC50) and maximal response (efficacy) values. qHTS protocol for PPAR-delta beta-lactamase assay in agonist mode [Step] [Parameter] [Value] [Description] 1. Reagent; 6 uL; 4000 cells/well 2. Incubation; 37 C for 5 hrs 3. Compounds; 23 nL; 0.59 nM to 92 uM 4. […] Incubation; 37 C for 18 hrs 6. Detection reagent; 1 uL of CCF4-dye 7. Incubation; RT for 2 hrs 8. Detection; Fluorescence; Envision plate reader

Compound	outcome	activation [%]
CC(Cl)(Cl)Cl	inactive	–
c1ccc(P(c2ccccc2)c2ccccc2)cc1	–	-8.8
CC(C)(COCC1CO1)COCC1CO1 (stereo not given)	–	-7.97
N#CC(Br)Br	–	8.47
CC12CC1(C)C(=O)N(c1cc(Cl)cc(Cl)c1)C2=O (stereo not given)	inactive	–
COc1c(C(C)(C)C)cc([N+](=O)[O-])c(C)c1[N+](=O)[O-]	–	8.05
Clc1ccc(C(c2ccccc2Cl)C(Cl)(Cl)Cl)cc1 (stereo not given)	inactive	–
CN(C)C(=O)Nc1ccc(Cl)cc1	inactive	–
Nc1ccccc1-c1ccccc1	–	-0.29
CN(C)C(=O)Cl	–	9.78
Cc1cccc(C)c1N	–	-3.27
C=C(Cl)CCl	–	0.881
Nc1ccc(Cl)c(Cl)c1	–	0.442
O=[N+]([O-])/C=C/c1ccccc1	–	9.3
Nc1cccc(Cl)c1	–	0.0678
Cl/C=C\Cl	–	7.85
CCBr	–	1.91
c1ccc(N=NNc2ccccc2)cc1	inactive	–
[N-]=[N+]=[N-]	–	-1.63
ClC=CCl	–	1.64

Compound	outcome	activation [%]
C=CCCC#N	–	-1.7
O=C(O)c1cccc(Cl)c1	–	4.68
Clc1cccc(Cl)c1Cl	inactive	–
c1ccc(C2CO2)cc1 (stereo not given)	–	-6.85
Nc1cccc2ccccc12	–	-9.2
CCCCOCC1CO1 (stereo not given)	–	-9.03
O=S(=O)(Cl)c1ccccc1	inactive	–
Oc1ccc(Cl)c(Cl)c1	–	5.02
CC(C)OS(C)(=O)=O	–	0.892
CC(C)(C)OOC(=O)c1ccccc1	inactive	–
O=[N+]([O-])c1ccc2c3c(cccc13)CC2	inactive	–
O=C(O)C(Cl)Br (stereo not given)	–	1.69
Clc1ccc(Cl)c(Cl)c1	inactive	–
CCCCC#N	–	-6.58
Nc1ccc(Oc2ccc(N)cc2)cc1	–	-6.13
CC(C)CC(C)N (stereo not given)	–	5.16
Clc1cccc2ccccc12	–	7.87
Nc1c(Cl)cc([N+](=O)[O-])cc1Cl	inactive	–
Nc1ccc([N+](=O)[O-])cc1N	inactive	–
C=CCCl	–	13.2

From PubChem BioAssay (NCATS)
